According to PubChem BioAssay (NCATS):
Several values for one entry are separate records, joined by “and”; a condition that tells them apart may be missing. Equal values may be shown once. Records with an inconclusive call do not appear. A structure can be active in one record and inactive in another. Activity calls are given as the source filed them. Calls come from the whole dose curve; as a rule, active = well fitted inhibition curve with a large enough effect; inconclusive = small, poorly fitted or top-dose-only effect; inactive = flat fitted curve, though single readings scatter.

Tests used:
HEK293 = test: Cytotoxic Profiling of Annotated Libraries Using Quantitative High-Throughput Screening (AID 1296008); settings: Five cell lines viability, CellTiter-Glo ATP luminescence, 48-72 h; max response: active compounds read low; note: potency is the fitted concentration of half-maximal effect; for max response: % is set by controls: 0 for no effect and ±100 for the full control effect
How it was run: (§1)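 Cells exposed to compounds for 48 or 72 hr at 37 degrees Celsius. Viability read as ATP-coupled luminescence with CellTiter-Glo after 10 min at room temperature.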

HaCat [1] = test: as above; settings: Five cell lines viability, CellTiter-Glo ATP luminescence, 48-72 h; max response: active compounds read low
How it was run: as §1

KB-3-1 = test: as above; settings: Five cell lines viability, CellTiter-Glo ATP luminescence, 48-72 h; max response: active compounds read low
How it was run: as §1

NIH3T3 = test: as above; settings: Five cell lines viability, CellTiter-Glo ATP luminescence, 48-72 h; max response: active compounds read low
How it was run: as §1

HACAT [2] = test: qHTS assay to identify novel small-molecules to repurpose for Merkel cell carcinoma treatment (AID 1296009); settings: MCC and control cell lines, CellTiter-Glo viability, 72 h; at 44.8 µM (top of the series) unless noted
How it was run: (§2)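 Cells were incubated with compound for 72 hr at 37 degree celsius before CellTiter-Glo addition. Luminescence was normalized with no-cell wells as full cytotoxicity and DMSO as baseline.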

HEK293T = test: as above; settings: MCC and control cell lines, CellTiter-Glo viability, 72 h; series mostly up to 44.8 µM
How it was run: as §2
Note: nearly all actives have a fitted effect of over 60% in size.

CN(NC(=O)CC(=O)NN(C)C(=S)c1ccccc1)C(=S)c1ccccc1
inactive: outcome (HaCat [1]) | outcome (HACAT [2])
active: Potency (HEK293) 11.6 nM and 13.2 nM | Potency (KB-3-1) 0.0366 µM | Potency (NIH3T3) 51.7 nM and 26.3 nM

N[C@H]1C[C@H]1c1ccc(-c2cccc(O)c2)cc1
inactive: max response (HEK293) -29.8% and -17.5% | max response (HaCat [1]) -1.19% | outcome (HaCat [1]) | outcome (KB-3-1) | max response (NIH3T3) -6.35% | outcome (NIH3T3) | outcome (HACAT [2])

NS(=O)(=O)OC[C@@H]1C[C@@H](n2ccc3c(N[C@H]4CCc5ccccc54)ncnc32)C[C@@H]1O
active: Potency (HEK293) 291 nM and 366 nM | Potency (HaCat [1]) 5.17 µM

C#C[C@]1(O)CC[C@H]2[C@@H]3CCC4=C/C(=N/O)CC[C@@H]4[C@H]3CC[C@@]21CC
inactive: max response (HEK293) -0.147% | max response (HaCat [1]) -21.3% | max response (KB-3-1) -19.2% and -21.5% | outcome (NIH3T3)

NCc1ccc(OCCCc2sc(-c3ccc4c(c3)/C(=N/Nc3nc5ccccc5s3)CCC4)nc2C(=O)O)cc1
active: Potency (HEK293) 2.95 µM | Potency (HaCat [1]) 3.71 µM
inactive: max response (HaCat [1]) 0.629% | max response (KB-3-1) -25.7% | max response (NIH3T3) -6.71%

C[C@]12C=CC(=O)C=C1CC[C@@H]1[C@@H]2[C@@H](O)C[C@@]2(C)[C@H]1CC[C@]2(O)C(=O)COC(=O)CCC(=O)O
inactive: max response (HEK293) -0.357% | outcome (HaCat [1]) | max response (KB-3-1) 2.8% | outcome (KB-3-1) | outcome (NIH3T3) | outcome (HACAT [2])

CCC[C@@H]1C[C@@H](C(=O)N[C@@H]([C@H]2O[C@H](SC)[C@H](OP(=O)(O)O)[C@@H](O)[C@H]2O)[C@H](C)Cl)N(C)C1
inactive: max response (HEK293) -4.58% | max response (HaCat [1]) 4.98% | max response (KB-3-1) -22.3% and -12.7% and 0.837% | outcome (NIH3T3)

N#Cc1ccc2[nH]c(O)c(-c3ccc(CN4CCOCC4)cn3)c2c1
inactive: max response (HEK293) -0.745% | outcome (HEK293) | max response (HaCat [1]) -0.0847% | max response (NIH3T3) -16.6% | outcome (NIH3T3) | Potency (HEK293T)

CCn1c2ccccc2c2cc(CNC)ccc21
inactive: outcome (HaCat [1]) | max response (KB-3-1) -23.4% | outcome (KB-3-1) | max response (NIH3T3) -5.49% | outcome (NIH3T3) | outcome (HACAT [2])
active: Potency (HEK293) 18.4 µM

N#Cc1ccnc(N2C(=O)CC[C@H]2C(=O)N(c2cncc(F)c2)[C@H](C(=O)NC2CC(F)(F)C2)c2ccccc2Cl)c1
active: Potency (HEK293) 3.31 µM | Potency (HaCat [1]) 23.4 µM
inactive: max response (HEK293) -9.11% | max response (HaCat [1]) -27% | max response (KB-3-1) 1.75% | max response (NIH3T3) -4.58%

Cc1cc(Nc2ncc(Cl)c(Nc3ccccc3S(=O)(=O)C(C)C)n2)c(OC(C)C)cc1C1CCNCC1
inactive: outcome (HaCat [1]) | outcome (NIH3T3) | outcome (HACAT [2])
active: Potency (HEK293) 8.2 µM and 4.17 µM | Potency (KB-3-1) 18.4 µM | Potency (NIH3T3) 23.4 µM

CNC(=O)c1ccc(Nc2ncc(C(F)(F)F)c(NCc3nccnc3N(C)S(C)(=O)=O)n2)cc1
active: Potency (HEK293) 5.17 µM | Potency (HaCat [1]) 7.31 µM and 2.95 µM | Potency (KB-3-1) 11.6 µM | Potency (NIH3T3) 14.6 µM and 3.71 µM

CCOc1cc2ncc(C#N)c(Nc3ccc(OCc4ccccn4)c(Cl)c3)c2cc1NC(=O)/C=C/CN(C)C
inactive: max response (KB-3-1) -14.4%
active: Potency (HEK293) 1.42 µM | Potency (HaCat [1]) 0.224 µM

Cc1nn(C)c2c1C(c1ccc(C(F)(F)F)cc1)C(C#N)=C(N)O2 (centres undefined)
inactive: max response (HEK293) -4.39% and 2.32% | max response (HaCat [1]) -6.13% and -14.3% | max response (KB-3-1) 9.42% | max response (NIH3T3) 1.84% | outcome (NIH3T3)

CC(=O)c1cnc2ccc(-c3cc(Cl)c(O)c(Cl)c3)nc2c1NC1CCC(CN(C)C)CC1 (centres undefined)
active: Potency (HEK293) 52.4 nM and 237 nM | Potency (HaCat [1]) 0.0331 µM | Potency (KB-3-1) 0.075 µM | Potency (NIH3T3) 93.3 nM and 299 nM

Nc1ccn([C@@H]2C(F)=C(CO)[C@@H](O)[C@H]2O)c(=O)n1
active: Potency (HEK293) 920 nM and 933 nM | Potency (HaCat [1]) 18.4 µM | Potency (KB-3-1) 9.2 µM | Potency (NIH3T3) 4.61 µM and 3.71 µM

NC1CCC(N[C@@H]2C[C@H]2c2ccccc2)CC1 (some centres undefined)
inactive: max response (HEK293) -15.5% and -3.29% | max response (HaCat [1]) -1.71% | outcome (HaCat [1]) | outcome (KB-3-1) | max response (NIH3T3) 3.03% | outcome (NIH3T3) | outcome (HACAT [2])

CCN[C@@H]1C[C@H](N)[C@@H](O[C@H]2OC(CN)=CC[C@H]2N)[C@H](O)[C@H]1O[C@H]1OC[C@](C)(O)[C@H](NC)[C@H]1O
inactive: max response (HEK293) -0.314% | outcome (HaCat [1]) | max response (KB-3-1) 9.12% | outcome (KB-3-1) | max response (NIH3T3) -0.755% and 2.29% | outcome (HACAT [2])

COc1cc(N2CCC(O)CC2)ccc1Nc1cc(Nc2ccccc2S(=O)(=O)C(C)C)c2cc[nH]c2n1
active: Potency (HEK293) 12.8 µM and 11.7 µM | Potency (HaCat [1]) 8.31 µM | Potency (KB-3-1) 14.3 µM | Potency (NIH3T3) 4.67 µM

O=C(O)C[C@H](O)C[C@H](O)/C=C/c1c(C2CC2)nc2ccccc2c1-c1ccc(F)cc1
active: Potency (HEK293) 5.8 µM | Potency (HaCat [1]) 7.31 µM | Potency (KB-3-1) 4.61 µM | Potency (NIH3T3) 14.6 µM
